Assay outcomes deposited in PubChem BioAssay by Broad Institute.
C diff HTS: inhibitors of Clostridium difficile growth; Clostridium difficile clinical isolate growth, OD600, 24 h; active compounds read low; growth activity, negative = inhibition, % at 16 µg/mL (by protocol); 86,000 tested, 0.25% active;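 active means mean growth activity at or below -80% and every replicate also at or below -80%; inconclusive means mean at or below -80% but some replicate above -80%; inactive means mean growth activity above -80%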
Pf Dd2 growth: blocks growth of Plasmodium falciparum Dd2 parasites; 94,000 tested, 2.3% active; AID 1159554; P. falciparum Dd2 growth, SYBR Green, 72 h; active compounds read low; activity change, % at 10 µM; in the data active means activity change below about -80%; inconclusive means no clear call, values can overlap the other calls
T cruzi growth-1: inhibitors of T. cruzi proliferation; T. cruzi beta-gal in NIH3T3, GalScreen luminescence, 90 h; inhibition, % at 8.34 µM; 77,000 tested, 5.9% active; AID 624255;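 active means mean inhibition above about 93%, with at least 55% of replicates each passing it, limit read from the data, passing the limit was not always enough; inconclusive means only one of those two conditions holds; inactive means neither condition holds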
T cruzi growth-2: blocks T. cruzi growth in NIH3T3 host cells. AID 651739. inhibition, % at 8.35 µM. shares compounds with T cruzi growth-1. T. cruzi beta-gal in NIH3T3, GalScreen luminescence, 90 h. 5,600 tested, 72% active;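 active means mean replicate inhibition above about 95% and at least 55% of replicates individually reaching it, limit read from the data; inconclusive means only one of the two criteria is met; inactive means neither criterion is met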
T cruzi growth-3: inhibitors of T. cruzi proliferation | shares compounds with T cruzi growth-1 | T. cruzi beta-gal in NIH3T3, GalScreen luminescence, 90 h | inhibition, % at 2.09 µM | 5,600 tested, 21% active;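 active means mean inhibition above about 95%, with at least 55% of replicates also reaching it, limit read from the data; inconclusive means meets just one of the two conditions; inactive means meets neither condition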
NIH3T3 tox: kills mouse NIH/3T3 fibroblasts; shares compounds with T cruzi growth-1; NIH/3T3 viability, CellTiter-Glo ATP luminescence, 90 h; cytotoxicity (signal decrease), % at 8.35 µM; 5,600 tested, 14% active;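 active means mean signal decrease across replicates above about 35% based on untreated-well scatter, with enough replicates individually passing, limit read from the data; inconclusive means no rule stated though some were filed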
3T3 cytotox 2: cytotoxicity in mouse NIH/3T3 fibroblasts. shares compounds with T cruzi growth-1. NIH/3T3 viability, CellTiter-Glo ATP luminescence, 90 h. inhibition, % at 24.9 µM. 5,600 tested, 56% active. AID 651744;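 active means mean loss of cell viability signal at or above a set limit, and enough replicates individually reaching it; inconclusive means meets only the mean limit or only the replicate share; inactive means meets neither condition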
Of the large screens only hits and unclear results are named; the others gave an inactive call (follow-up assays come after a bar, where shown). Shown are actives, neighbours in structure and some others; about 6.7% of the full set was active somewhere.

COc1ccc2c3c(n(C)c2c1)[C@@H](CO)N(C(=O)c1cnccn1)CC31CN(C(=O)c2cnccn2)C1	none (no result: T cruzi growth-1)
COc1ccc(S(=O)(=O)N(C)C[C@H]2Oc3ccc(NC(=O)CCCN(C)C)cc3CC(=O)N([C@H](C)CO)C[C@H]2C)cc1	none (no result: T cruzi growth-1)
Cc1noc(C)c1S(=O)(=O)N(C)C[C@H]1Oc2ccc(NC(=O)Cn3cnnn3)cc2CC(=O)N([C@H](C)CO)C[C@H]1C	none
CN1c2ccc(Br)cc2[C@H]2[C@H](CCN2C(=O)C2CCOCC2)[C@@H]1CO	none
CC(C)CC#Cc1ccc2c(c1)O[C@H](CN(C)C(=O)Cc1ccncc1)[C@@H](C)CN([C@@H](C)CO)S2(=O)=O	T cruzi growth-1 inconclusive
CC(C)NC(=O)N1CCCCN2[C@H](CO)[C@H](c3ccc(C#Cc4ccccc4)cc3)[C@H]2C1	T cruzi growth-1 107 | T cruzi growth-2 106 | T cruzi growth-3 105 | NIH3T3 tox 41 | 3T3 cytotox 2 107
C[C@@H]1CN([C@@H](C)CO)C(=O)c2cc(NC(=O)Nc3cccc4ccccc34)ccc2O[C@@H](C)CCCCO[C@H]1CN(C)CC1CC1	none
COCC(=O)Nc1ccc2c(c1)C(=O)N(C)[C@@H]1CC[C@@H](CC(=O)Nc3ccccc3)O[C@H]1CO2	none
C[C@@H]1CCCCO[C@H](CN(C)C(=O)Nc2ccccc2)[C@@H](C)CN([C@@H](C)CO)C(=O)c2cc(NC(=O)Cc3ccccc3)ccc2O1	none (no result: C diff HTS)
C[C@@H]1CN([C@H](C)CO)C(=O)c2cc(NC(=O)CCC(F)(F)F)ccc2O[C@H]1CN(C)S(=O)(=O)c1ccccc1	none
C[C@H](CO)N1C[C@H](C)[C@@H](CN(C)C(=O)Nc2ccccc2)OCCCC[C@H](C)Oc2ccc(NC(=O)NC3CCCCC3)cc2C1=O	none (no result: C diff HTS)
CN1C(=O)c2cc(NC(=O)Cc3ccccc3)ccc2OC[C@H]2O[C@@H](CC(=O)NC3CCC3)CC[C@@H]21	none
O=C(Nc1ccc(Cl)cc1)N1C[C@@H]2[C@H](c3ccccc31)[C@H](CO)N2CC1CCCCC1	T cruzi growth-1 118 | T cruzi growth-2 111 | T cruzi growth-3 inactive | NIH3T3 tox inactive | 3T3 cytotox 2 103
C[C@H](CO)N1C[C@H](C)[C@H](CN(C)C(=O)Nc2ccccc2)Oc2c(NC(=O)CCCCCC(=O)Nc3ccccc3N)cccc2C1=O	none (no result: T cruzi growth-1)
CN1C(=O)c2cc(NC(=O)c3ccc(F)c(F)c3)ccc2OC[C@@H]2O[C@H](CC(=O)N[C@@H]3CCN(Cc4ccccc4)C3)CC[C@H]21	T cruzi growth-1 106 (no result: Pf Dd2 growth) | T cruzi growth-2 114 | T cruzi growth-3 inactive | NIH3T3 tox inactive | 3T3 cytotox 2 inactive
C[C@@H]1CCCCO[C@@H](CN(C)S(=O)(=O)c2ccc(F)cc2)[C@@H](C)CN([C@H](C)CO)C(=O)c2cc(NC(=O)Nc3ccc(C(F)(F)F)cc3)ccc2O1	Pf Dd2 growth -82, T cruzi growth-1 104 (no result: C diff HTS) | T cruzi growth-2 111 | T cruzi growth-3 106 | NIH3T3 tox inconclusive | 3T3 cytotox 2 62
N#C[C@H]1[C@H](c2ccc(C#Cc3cccc(F)c3)cc2)[C@H](CO)N1C(=O)C1CCCC1	T cruzi growth-1 105 | T cruzi growth-2 102 | T cruzi growth-3 inactive | NIH3T3 tox inactive | 3T3 cytotox 2 95
CO[C@H](CN(C)S(=O)(=O)c1ccc(C)cc1)[C@H](C)CN([C@H](C)CO)S(=O)(=O)c1cccc(Cl)c1	T cruzi growth-1 102 (no result: C diff HTS) | T cruzi growth-2 103 | T cruzi growth-3 inactive | NIH3T3 tox 58 | 3T3 cytotox 2 84
CO[C@H]1CN(C)C(=O)c2cc(NC(=O)Nc3cc(F)ccc3F)ccc2OC[C@H](C)N(C)C[C@H]1C	none (no result: C diff HTS)
O=C(CC(F)(F)F)N1C[C@H]2[C@@H](c3ccccc31)[C@H](CO)N2C(=O)c1ccncc1	none
Cc1noc(C)c1NC(=O)NCC[C@H]1CC[C@@H](NC(=O)c2ccc(F)cc2)[C@H](CO)O1	none (no result: C diff HTS)
CC(C)NC(=O)Nc1ccc2c(c1)C(=O)N([C@@H](C)CO)C[C@@H](C)[C@@H](CN(C)S(C)(=O)=O)OCCCC[C@@H](C)O2	none (no result: C diff HTS)
C/C=C/c1ccc([C@H]2[C@@H](CO)N(c3nc(CC)cs3)[C@H]2C#N)cc1	T cruzi growth-1 101 | T cruzi growth-2 inactive | T cruzi growth-3 inactive | NIH3T3 tox inactive | 3T3 cytotox 2 26
COc1ccc2c3c(n(C)c2c1)[C@@H](CO)N(C(=O)c1ccc(F)cc1)CC31CCN(CC2CCOCC2)CC1	none (no result: T cruzi growth-1)
COc1ccccc1S(=O)(=O)N(C)C[C@H]1Oc2cc(Br)ccc2S(=O)(=O)N([C@@H](C)CO)C[C@H]1C	none (no result: T cruzi growth-1)
O=C(C[C@H]1CC[C@H]2[C@@H](COC[C@H](O)CN2C(=O)Nc2ccc(Cl)cc2)O1)N1CCCCC1	none
O=C(C[C@H]1C=C[C@@H](NC(=O)CCN2CCCCC2)[C@H](CO)O1)Nc1ccc(-c2ccccc2)cc1	none (no result: C diff HTS)
COc1cccc(S(=O)(=O)N[C@@H]2CC[C@@H](CC(=O)NC3Cc4ccccc4C3)O[C@H]2CO)c1	none (no result: C diff HTS)
C[C@@H]1CN([C@@H](C)CO)S(=O)(=O)c2ccc(/C=C/c3ccccc3)cc2O[C@@H]1CN(C)C(=O)Nc1ccc(F)cc1	Pf Dd2 growth -89, T cruzi growth-1 123 | T cruzi growth-2 102 | T cruzi growth-3 104 | NIH3T3 tox inactive | 3T3 cytotox 2 48
C[C@H]1CN([C@@H](C)CO)C(=O)c2cccc(NC(=O)c3nc4ccccc4s3)c2O[C@@H]1CN(C)Cc1ccc(C(=O)O)cc1	none
C[C@@H]1CCCCO[C@H](CN(C)S(=O)(=O)c2ccc(F)cc2)[C@H](C)CN([C@H](C)CO)C(=O)c2cc(NC(=O)Nc3ccc(F)cc3)ccc2O1	T cruzi growth-1 101 | T cruzi growth-2 96 | T cruzi growth-3 110 | NIH3T3 tox inactive | 3T3 cytotox 2 40
CC(C)CC#Cc1ccc2c(c1)O[C@@H](CN(C)Cc1cccnc1)[C@@H](C)CN([C@@H](C)CO)S2(=O)=O	T cruzi growth-1 107.6 (no result: Pf Dd2 growth) | T cruzi growth-2 108.3 | T cruzi growth-3 inactive | NIH3T3 tox inactive | 3T3 cytotox 2 107.0
CN(C)C(=O)c1cccc(-c2ccc([C@@H]3[C@@H](CO)N4CCCCN(S(C)(=O)=O)C[C@H]34)cc2)c1	none
C[C@@H]1CN([C@H](C)CO)C(=O)c2cccc(NC(=O)Nc3ccc(F)cc3)c2O[C@H]1CN(C)Cc1ccncc1	none
O=C(C1CCCCC1)N1CC2(C1)[C@@H](c1ccccc1)[C@H](CO)N2Cc1nccs1	none (no result: T cruzi growth-1)
Cc1ccc(S(=O)(=O)Nc2ccc3c(c2)C(=O)N([C@H](C)CO)C[C@@H](C)[C@H](CN(C)CC2CCCCC2)OCCCC[C@@H](C)O3)cc1	T cruzi growth-1 inconclusive | T cruzi growth-2 102 | T cruzi growth-3 inactive | NIH3T3 tox inactive | 3T3 cytotox 2 104
